This is part of a sample that, as a whole, favours compounds with a hit. Of some 79,000 tested, about 15% had one in any assay. The source made the active and inactive calls. Rule as the data show it: active = growth inhibition above about 70%; inactive = the rest.
Key:
[1] = NCI Yeast Anticancer Drug Screen. Data for the rad50 strain (AID 155);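 also: 0% = growth of vehicle-only cultures of the same strain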; conditions: S. cerevisiae rad50 strain growth inhibition; at 50.0 µM; active compounds read high
Procedure, shortened: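 Inhibition values express reduced yeast growth in compound-treated cultures relative to vehicle-treated controls.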

[2] = NCI Yeast Anticancer Drug Screen. Data for the mec2-1 strain (AID 157); conditions: S. cerevisiae mec2-1 strain, at 50.0 µM, active compounds read high
Procedure, shortened: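 Strain: mec2-1 (DNA repair/cell cycle alteration). Compound exposure, then growth measured; inhibition expressed relative to vehicle.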

[3] = NCI Yeast Anticancer Drug Screen. Data for the sgs1 mgt1 strain (AID 161);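 also: 0% = growth of cultures given vehicle only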; conditions: S. cerevisiae sgs1 mgt1 strain, at 50.0 µM, active compounds read high
Procedure, shortened: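 Test agents were incubated with a DNA-repair-mutant yeast strain. Growth was then read and compared against vehicle-treated controls.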

[4] = NCI Yeast Anticancer Drug Screen. Data for the cln2 rad14 strain (AID 165);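 also: 0% = growth equal to vehicle treated cultures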; conditions: S. cerevisiae cln2 rad14 strain, at 50.0 µM, active compounds read high
Procedure, shortened: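 Compounds are applied to the cln2 rad14 yeast strain, and growth is then compared with that of vehicle-treated cultures to give inhibition.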

[5] = NCI Yeast Anticancer Drug Screen. Data for the bub3 strain (AID 167); conditions: S. cerevisiae bub3 mutant strain, at 50.0 µM, active compounds read high
Procedure, shortened: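 Steps: expose the mutant yeast strain to compound; grow alongside vehicle-treated cultures; measure growth; express inhibition against the vehicle cultures.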

[6] = NCI Yeast Anticancer Drug Screen. Data for the mlh1 rad18 strain (AID 175); conditions: S. cerevisiae mlh1 rad18 strain growth inhibition; at 50.0 µM; active compounds read high
Procedure, shortened: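 Read-out is yeast growth inhibition, calculated against vehicle-only controls. The compound was applied to a strain engineered with DNA damage repair alterations.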

Measured: growth inhibition

O=C(O)CCCCNC(=O)c1ccccc1
inactive: [1] 19.6% | [2] -14.4% | [3] 3.25% | [4] 12.3% | [5] -4.8% | [6] 9.4%

O=C1c2ccccc2C(=O)c2c1ccc(C(=O)O)c2[N+](=O)[O-]
inactive: [1] 29.4% | [2] 16.6% | [3] 32.2% | [4] 31.8% | [5] 19.7% | [6] 28%

O=c1[nH]nc(SC2CCCCC2)c(=O)[nH]1
inactive: [1] -12.1% | [2] -3.1% | [3] -11.9% | [4] -5.4% | [5] 4.85% | [6] -11.1%

COC(=O)c1cccnc1
inactive: [1] 6.65% | [2] -3.85% | [3] -0.35% | [4] 7.2% | [5] -23.8% | [6] -1.2%

OCCN1CCOCC1
inactive: [1] 31.9% | [2] -2.05% | [3] 1.4% | [4] 24.9% | [5] 7% | [6] 27.2%

O=C1C=C(Nc2ccc([N+](=O)[O-])cc2)c2ccccc2C1=O
inactive: [1] 18.4% | [2] -10.9% | [3] -1.3% | [4] 4.65% | [5] -12.9% | [6] -8.8%

COCCOC(=O)c1ccc(C(C)C)cc1
inactive: [1] 8.8% | [2] 0.35% | [3] 0.2% | [4] -9.35% | [5] 2.75% | [6] -0.45%

Cc1cc(N2CCC(N3CCCC3)CC2)nc(/N=C(\N)Nc2ccc(Cl)c(Cl)c2)n1
inactive: [1] 18.1% | [2] -2.25% | [3] -6.05% | [4] -3.7% | [5] 4% | [6] 34%

CC1Cc2ccccc2O1 (stereo unspecified)
inactive: [1] 2.7% | [2] 0.35% | [3] -3.7% | [4] -2.35% | [5] 2.9% | [6] 11%

CC12CC3CC1C(C(=O)O2)C3C(=O)O (stereo unspecified)
inactive: [1] -20.6% | [2] -27.5% | [3] -25.8% | [4] 5.85% | [5] -7.2% | [6] -8.8%

CN(C)c1ccc(C(c2ccc(O)cc2)c2ccc(N(C)C)cc2)cc1
inactive: [1] -10.4% | [2] -37.1% | [3] -17.9% | [4] -38.6% | [5] -3% | [6] -6.5%

Nc1ccccc1C(=O)Nc1ccc(Cl)cc1Cl
inactive: [1] -9.1% | [2] -22.4% | [3] 7.4% | [4] 4.85% | [5] 21.9% | [6] 2.35%

CC(=O)c1sc2c(c1OC(=O)c1ccc(Cl)cc1Cl)c(=O)n(-c1ccccc1)c(=S)n2-c1ccccc1
inactive: [1] -3.95% | [2] -23.3% | [3] -19.4% | [4] -5.65% | [5] -6.55% | [6] -3.85%

CC(C)(O)C#CC#CC(C)(C)O
inactive: [1] 30.9% | [2] 4.2% | [3] 5.4% | [4] 3.8% | [5] -41% | [6] -0.55%

N#Cc1c(N)sc(=S)c2c1CCCC2
inactive: [1] 9.65% | [2] 9.85% | [3] 29.4% | [4] 1.8% | [5] -2.05% | [6] 11.4%

COc1cc(CCN=Cc2ccccc2O)c([N+](=O)[O-])cc1OC
inactive: [1] -3.6% | [2] -10.5% | [3] 16.1% | [4] 11.7% | [5] -7.05% | [6] -2.35%

Cc1cc(C)c(CC(=O)O)c(C)c1
inactive: [1] 30.5% | [2] 6.3% | [3] 16.9% | [4] 12.3% | [5] 4.3% | [6] 10.4%

CCOc1ccc2[nH]c(=S)sc2c1
inactive: [1] 35.5% | [2] 12.9% | [3] 29.9% | [4] 15.5% | [5] -1.5% | [6] 21.4%

C=CCCCCCCCCCOC(C)=O
inactive: [1] -14.3% | [2] -41.1% | [3] -20.4% | [4] -9.5% | [5] -2.8% | [6] 8.25%

CCOC(=O)CCCS(C)(=O)=O
inactive: [1] -26.5% | [2] -19.6% | [3] -32% | [4] -17.9% | [5] -1.95% | [6] 7.3%

COC(=O)c1ccccc1Br
inactive: [1] -1.7% | [2] 7.8% | [3] 3.4% | [4] -22.1% | [5] -3.75% | [6] 6.45%

CCOC(=O)CCCC(=O)OCC
inactive: [1] 20.8% | [2] -8.1% | [3] 1.65% | [4] 7.7% | [6] 19.6%

CCOC(=O)C1=C(Nc2ccc(Br)cc2)C(=O)N(CC)C1
inactive: [1] 12.7% | [2] 1.2% | [3] 33% | [4] 14.9% | [6] 19.1%

COc1cc(C2NC(=O)C(C#N)=C(Nc3cccc(C)c3)S2)ccc1O (stereo unspecified)
inactive: [1] -2.7% | [2] -18.8% | [3] 13.4% | [4] 1% | [6] -16.9%

O=C(/C=C/C(=O)c1ccccc1)c1ccccc1
inactive: [1] 41.8% | [2] 16.4% | [3] 28.1% | [4] -31.4% | [6] 51.1%

OC1CCCc2ccccc21 (stereo unspecified)
inactive: [1] 17.6% | [2] 17.4% | [3] 13.6% | [4] -17.9% | [6] 20.2%

CNc1nc(NC)c2cn[nH]c2n1
inactive: [1] 17.7% | [2] 2.3% | [3] 20.2% | [4] -9.25% | [6] 16.1%

CC(C)=C(NC(=O)c1ccccc1)C(=O)O
inactive: [1] 14.1% | [2] 0.35% | [3] -5.25% | [4] 22% | [6] 12.9%

O=[N+]([O-])c1ccc(-c2noc(-c3cccs3)n2)cc1
inactive: [1] -3.2% | [2] -31.9% | [3] 13.4% | [4] 15% | [6] -11.8%

Nc1ccc(N=Nc2ccc(S(=O)(=O)O)cc2)c2ccccc12
inactive: [1] -0.3% | [2] 3.15% | [3] -22.4% | [4] -25.9% | [6] 9.05%

CC1CC(O)CC(C)(C)C1 (stereo unspecified)
inactive: [1] 5.55% | [2] -10.1% | [3] 1.35% | [4] -25.4% | [6] -4.25%

Cc1cc(N)c(S(=O)(=O)O)c(N)c1
inactive: [1] -31.9% | [2] 5.65% | [3] -4% | [4] -15.1% | [6] -57.8%

COc1cc2c(cc1OC)[C@H](C(=O)O)[C@@H](c1ccc(OC(C)C)c(OC)c1)N(C)C2=O
inactive: [1] 6.05% | [2] -10% | [3] 7.2% | [4] -15.2% | [6] -9.05%

— PubChem BioAssay (NCI)
